# Shown is part of a subset that was picked to be rich in hits.
# mHTT-CaM PPI inh – mHTT-calmodulin interaction abrogation; 190,000 tested, 3.6% active; AlphaScreen His-mHTT/GST-CaM binding, luminescence; inhibition, % at 15 µM; AID 1671202; P42858;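 also: 0% = both proteins with DMSO and 100% = one protein alone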
# Pf apPOL block – Pf-apPOL DNA polymerase inhibition; inhibition, % at 10 µM; Recombinant Pf-apPOL, molecular beacon fluorescence, 1.5 h; 210,000 tested, 0.25% active
# * marks the source's active call; other numbers are inactive results; x = no result shown; ! = repeats disagree. Rule as the data show it: active = inhibition above about 50%; inactive = the rest.
SMILES,mHTT-CaM PPI inh,Pf apPOL block
COc1ccc2cc(C(=O)NC(C)=O)c(=Nc3ccc(C#N)cc3)oc2c1,0.0,64.9*
O=[N+]([O-])c1ccc(C2Nc3ccccc3-c3nc4ccccc4n32)cc1 (stereo not given),54.0*,-2.7
O=C(CN1CCN(C(=O)c2cc(-c3ccco3)[nH]n2)CC1)c1ccco1,59.7*,73.0*
Cc1cc(-c2ccc(/C=C/[N+](=O)[O-])o2)c([N+](=O)[O-])cc1C,65.0*,3.0
O=C(N/C(=C\c1ccc(Br)cc1)c1nc2ccccc2o1)c1ccco1,93.8*,-1.1
COc1cc(Br)cc(/C=C/c2ccc3cccc(O)c3n2)c1O,35.6,-8.1
Nc1c(C(=O)O)cc(Br)c2c1C(=O)c1ccccc1C2=O,51.8*,-8.1
CC1(C)NC(=O)N(CC(O)CN(c2cccc([N+](=O)[O-])c2)S(=O)(=O)c2ccccc2)C1=O (stereo not given),-0.3,-6.3
Cc1ccc(C(=O)Nc2c3c(nn2-c2cccc(C)c2C)CSC3)cc1[N+](=O)[O-],6.0,3.6
Cc1ccc(C2CCCN2C(=O)c2cc(C(F)(F)F)n(C)n2)cc1 (stereo not given),2.2,4.6
Cc1ccc(C)n1-c1ccc(S(N)(=O)=O)cc1,74.9*,-3.3
CC1(C)CC(=O)C2=C(C1)NC1=C(C(=O)c3ccccc31)C2c1ccc([N+](=O)[O-])o1 (stereo not given),55.0*,-3.4
CCCC1CCC(C2=N/C(=C\c3cccc(OC)c3)C(=O)O2)CC1 (stereo not given),-4.0,0.2
COc1cc(COc2ccc3c4c(c(=O)oc3c2)CCCC4)cc(OC)c1OC,0.0,-3.4
CCOc1ccccc1C(=O)N1CCC2(CC1)NC(=O)N(Cc1ccc(Cl)cc1)C2=O,55.0*,-2.0
CC(C)(C)c1ccc(S(=O)(=O)N=C2C=CC(=O)c3ccccc32)cc1,94.0*,7.5
CCN1CCN(C(=O)CN2C(=O)/C(=C/c3ccc(C(F)(F)F)cc3)Sc3ccccc32)CC1,68.0*,2.4
Cc1oc2c3c(ccc2c(=O)c1-c1ccccc1)OCN(Cc1ccccn1)C3,69.1*,-10.1
Clc1ccc(Nc2nc(-c3cccnc3)cs2)cc1,-0.1,-2.7
COCCCNC(=O)CCCN1C(=O)CCn2nc(C)cc21,-4.6,-3.5
Cc1ccc(N2CCC(C(=O)Nc3ccc4c(c3)Cc3ccccc3-4)CC2)nn1,13.9,-2.0
COc1cc(-c2nc3ccccn3c2N=Cc2ccccc2)ccc1O,38.0,-6.2
O=C(c1cc2c(s1)CCC(C(=O)N1CCN(c3ccccc3)CC1)C2)N1CCCC1 (stereo not given),13.6,-2.6
COc1ccc(-c2coc3c4c(ccc3c2=O)OCN(CCN2CCOCC2)C4)cc1OC,0.5,-7.4
O=C(O)c1cccc(N2N=C(C(F)(F)F)/C(=C/c3ccc(-c4ccccc4[N+](=O)[O-])o3)C2=O)c1,37.0,3.6
SMILES,mHTT-CaM PPI inh,Pf apPOL block
CCN(CCNC(=O)c1c[nH]n2c(=O)c(Cc3ccccc3F)c(C)nc12)c1ccccc1,79.0*,-23.3
COc1ccc(-c2coc3cc(OC(=O)c4ccc(Cl)cc4)ccc3c2=O)cc1OC,-1.1,-4.7
Cc1ccc(CNC(=O)c2cnn3c(C)c(Cc4cccc(Br)c4)c(C)nc23)cc1,6.0,-6.3
O=S(=O)(NCCSC1CCCCC1)c1ccc(F)cc1,-17.9,-1.3
Cn1c2c(c(=O)n(C)c1=O)C(c1ccc(Cl)cc1)C1=C(N2)c2ccccc2C1=O (stereo not given),0.0,-8.4
COC(=O)CCN1C(=O)C(=Cc2ccc(O)c(OC)c2)SC1=S,21.3,-17.5
COc1ccc2c(=O)c(Oc3ccc([N+](=O)[O-])cc3)c(C)oc2c1,4.1,-4.5
C[C@@H]1C(c2cccc(Cl)c2)=NN(c2ccc(Br)cc2)[C@H]1C(=O)N1CCOC1=O,57.2*,-0.7
CCS(=O)(=O)c1ccccc1C(=O)Nc1nc(-c2ccc3c(c2)OCCO3)cs1,9.0,-8.1
O=C(NCCCn1ccnc1)Nc1cccc(Cl)c1,88.7*,0.5
CCCCC(C(=O)O)N1C(=O)C(=Cc2ccco2)SC1=S (stereo not given),29.2,52.3*
O=C(O)C1=CC(=C(c2ccc(O)c(C(=O)O)c2)c2ccc(O)c(C(=O)O)c2)C=CC1=O,x,92.1*
Fc1ccccc1CN1CCc2nc(N3CCN(c4ccccc4)CC3)ncc2C1,33.8,4.4
Cc1cccc(N2CCN(C(=O)c3cccc([N+](=O)[O-])c3C)CC2)c1C,-1.1,-4.2
COc1ccc(C(O)=C2C(=O)C(=O)N(CCCn3ccnc3)C2c2cccc([N+](=O)[O-])c2)cc1 (stereo not given),4.4,-0.2
O=C(c1cccnc1)N1CCC(COCc2ccccc2)CC1,-8.1,-10.2
Clc1ccc(CN2CCc3nc(N4CCN(c5ncccn5)CC4)ncc3C2)cc1,100.2*,-1.5
CN1C(=O)C2CCCCN2c2ccc(C(=O)N3CCN(c4ccc(Cl)cc4)CC3)cc21 (stereo not given),67.8*,1.3
CC(C)(C)C(=O)N1CCCC1c1nc2cc(-c3ccccc3)ccc2o1 (stereo not given),14.7,1.3
Cc1ccc(C)n1-c1ccc(Cc2ccncc2)cc1,64.9*,-4.0
CCc1ccc(NC(=O)Cn2cccc2-c2nnc(C3CC3)o2)cc1,-2.2,-0.2
Cn1ccc2c(N(c3ccccc3)C3CCCCC3)cc3c(c21)C1CCC3O1 (stereo not given),23.5,-4.8
Fc1ccc(Nc2nc(-c3ccccc3)cs2)cc1,30.4,1.4
COc1ccc(C2C(C(=O)N(C)C3CCCCC3)c3ccccc3C(=O)N2C)cc1 (stereo not given),4.0,1.0
Cc1onc(-c2c(Cl)cccc2Cl)c1C(=O)Nc1nc2ccc([N+](=O)[O-])cc2s1,84.9*,-22.4
SMILES,mHTT-CaM PPI inh,Pf apPOL block
Cc1ccc(Cn2c(CN3CCC(C(=O)NCc4ccco4)CC3)cc3ccccc32)cc1,37.9,2.1
O=C(Nc1cccc(C(F)(F)F)c1)C1CCN(c2ccncc2)CC1,-10.6,2.0
COc1ccccc1C1CC(c2ccc(Cl)cc2Cl)Nc2nc(N)nn21 (stereo not given),57.3*,-2.7
Cc1ccnc(N2CCC(C(=O)N3CCN(c4ncccn4)CC3)CC2)n1,0.3,-3.1
C/C(=C\C(=O)Nc1ccc(O)cc1C(=O)O)c1ccccc1,5.3,0.5
COc1ccc(OC)c(NC(=O)c2ccc(SC)s2)c1,x,-3.1
COc1ccccc1CN1CCC(C(=O)NCCc2ccccc2)CC1,-7.7,-4.5
CN(CCCNC(=O)C1(n2cccc2)CCCCC1)Cc1ccccc1,27.2,-15.6
Cc1nn(C(=O)c2cccs2)c(C)c1Sc1ccc(Br)cc1,4.0,-4.4
O=C1c2ccccc2C(O)(O)C1(O)C1(O)C(=O)c2ccccc2C1(O)O (stereo not given),-3.4,x
COc1ccc(-n2nc(C(=O)NCC(=O)N(C)Cc3ccccc3)c3ccccc3c2=O)cc1,66.0*,0.3
Cc1cccc(NC(=O)NCc2ccc3c(c2)cc(C)n3C)c1,50.3*,-30.2
O=C(Nc1ccc(Cl)c(Cl)c1)c1cc(S(=O)(=O)NC2CCCCC2)ccc1F,78.0*,-4.5
COc1cc(OC)c(C=Nc2ccc(O)cc2)cc1Br,64.0*,2.9
CCN1CCn2cc(C(=O)N3CCN(c4ccccc4)CC3)nc2C1,4.6,-2.2
COc1ccccc1CNC(=O)c1cc2c(s1)CCN(C(C)=O)C2,2.1,-0.5
COc1ccc2c(c1)C(N1CCN(C(=O)C(C)C)CC1)=Nc1ccccc1O2,39.7,-10.0
Cc1ccc2nc(C3CN(C(=O)c4cc(-c5cccs5)[nH]n4)C3)[nH]c2c1,53.2*,-3.8
COc1cccc(CNC(=O)c2cc3c(n2C)CCN(Cc2ccc(F)cc2)C3)c1OC,25.1,-8.4

# Screening data (PubChem BioAssay)
